In the supplement of paper PMC9262897, “Low-cost anti-mycobacterial drug discovery using engineered E. coli” (Nature Communications, 2022):
Structures can show the parent of a compound that is named as a salt. ± gives the standard deviation of the averaged measurements.

Tests used:
Assay in all cases: growth (OD600 after 10 h); higher = more growth (less inhibition)
[1] = system: E. coli TESEC Alr+ wild-type control; conditions: compound 0.1 mM; raw OD600 reference: median of DMSO wells 0.241, cell-free background 0.041
Procedure: (§1)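 TESEC Mtb Alr E. coli, or the Alr+ wild-type control, in 384-well plates with Prestwick library compounds at 0.1 mM and 1% DMSO, across arabinose induction levels of 1E3 to 1E7 nM. Growth is read as OD600 after 10 h at 37 °C in triplicate biological replicates.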

E. coli TESEC Mtb Alr [2] = conditions: compound 0.1 mM
Procedure: as §1

E. coli TESEC Mtb Asd = conditions: compound 0.1 mM
Procedure: (§2)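 TESEC E. coli strains in which the native enzyme is deleted and replaced by arabinose-inducible Mtb Asd, DapB, CysH or TrpD, each grown in its selective medium. Strains were screened against the Prestwick library at 0.1 mM and 1% DMSO in 384-well format at low and high arabinose induction. Growth is read as OD600 after 10 h in triplicate.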

E. coli TESEC Mtb DapB = conditions: compound 0.1 mM
Procedure: as §2

E. coli TESEC Mtb Alr [3] = conditions: compound 0.1 mM; remark: listed apart in the source
Procedure: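 TESEC Mtb Alr E. coli (ΔaraC ΔtolC ΔentC Δalr ΔdadX, arabinose-inducible Mtb Alr) or the Alr+ wild-type control strain, grown in defined M9-fructose medium without D-alanine in 96-well plates with Prestwick library compounds at 0.1 mM and 1% DMSO. Low Alr induction is 0.1 µM arabinose and high induction is 10 mM arabinose.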

[4] = arabinose 1000 nM, raw OD600 reference: median of DMSO wells 0.294, cell-free background 0.041
[5] = arabinose 10000 nM, raw OD600 reference: median of DMSO wells 0.264, cell-free background 0.041
[6] = arabinose 100000 nM, raw OD600 reference: median of DMSO wells 0.201, cell-free background 0.041
[7] = arabinose 1000000 nM, raw OD600 reference: median of DMSO wells 0.193, cell-free background 0.041
[8] = arabinose 10000000 nM, raw OD600 reference: median of DMSO wells 0.146, cell-free background 0.041
[9] = arabinose induction (level): High, raw OD600 reference: median of DMSO wells 0.331, cell-free background 0.041
[10] = arabinose induction (level): Low, raw OD600 reference: median of DMSO wells 0.417, cell-free background 0.041
[11] = arabinose induction (level): High, raw OD600 reference: median of DMSO wells […], cell-free background 0.041
[12] = arabinose induction (level): Low, raw OD600 reference: median of DMSO wells 0.227, cell-free background 0.041
[13] = arabinose 100 nM, raw OD600 reference: median of DMSO wells 0.413, cell-free background 0.052
[14] = arabinose 10000000 nM, raw OD600 reference: median of DMSO wells […], cell-free background 0.052

SMILES	growth [1]	growth (E. coli TESEC Mtb Alr [2]; [4])	growth (E. coli TESEC Mtb Alr [2]; [5])	growth (E. coli TESEC Mtb Alr [2]; [6])	growth (E. coli TESEC Mtb Alr [2]; [7])	growth (E. coli TESEC Mtb Alr [2]; [8])	growth (E. coli TESEC Mtb Asd; [9])	growth (E. coli TESEC Mtb Asd; [10])	growth (E. coli TESEC Mtb DapB; [11])	growth (E. coli TESEC Mtb DapB; [12])	growth (E. coli TESEC Mtb Alr [3]; [13])	growth (E. coli TESEC Mtb Alr [3]; [14])
COc1cccc(C2(O)CCCCC2CN(C)C)c1 (stereo unspecified) [Tramadol hydrochloride]	0.238 ± 0.0082	0.308 ± 0.012	0.271 ± 0.0049	0.193 ± 0.0059	0.193 ± 0.012	0.1352 ± 0.00092	0.31 ± 0.028	0.403 ± 0.065	0.188 ± 0.04	0.202 ± 0.014	0.4058 ± 0.0034	0.327 ± 0.016
CC(C)C[C@H](CN)CC(=O)O [Pregabalin]	0.239 ± 0.015	0.291 ± 0.0063	0.273 ± 0.013	0.178 ± 0.022	0.223 ± 0.015	0.134 ± 0.0081	0.28 ± 0.062	0.406 ± 0.038	0.201 ± 0.0072	0.231 ± 0.07	0.41 ± 0.01	0.306 ± 0.013
CN1[C@@H]2CC[C@H]1C[C@@H](OC(=O)[C@H](CO)c1ccccc1)C2 [Hyoscyamine (L)]	0.243 ± 0.0078	0.293 ± 0.024	0.272 ± 0.0055	0.23 ± 0.011	0.176 ± 0.005	0.158 ± 0.011	0.317 ± 0.073	0.377 ± 0.074	0.191 ± 0.014	0.29 ± 0.023	0.415 ± 0.02	0.34 ± 0.02
O=C1CC[C@@]2(O)[C@H]3Cc4ccc(O)c5c4[C@@]2(CCN3CC2CC2)[C@H]1O5 [Naltrexone hydrochloride dihydrate]	0.242 ± 0.0065	0.279 ± 0.022	0.2685 ± 0.0019	0.173 ± 0.023	0.175 ± 0.0025	0.139 ± 0.0097	0.224 ± 0.013	0.443 ± 0.05	0.193 ± 0.0052	0.219 ± 0.048	0.4315 ± 0.0022	0.335 ± 0.0091
NCC(CC(=O)O)c1ccc(Cl)cc1 (racemic) [Baclofen (R,S)]	0.248 ± 0.011	0.299 ± 0.0066	0.2703 ± 0.0017	0.22 ± 0.029	0.189 ± 0.0083	0.15 ± 0.007	0.392 ± 0.032	0.422 ± 0.029	0.219 ± 0.017	0.246 ± 0.04	0.408 ± 0.0092	0.361 ± 0.026
C=CCN1CC[C@]23c4c5ccc(O)c4O[C@H]2C(=O)CC[C@@]3(O)[C@H]1C5 [Naloxone hydrochloride]	0.244 ± 0.012	0.266 ± 0.026	0.27 ± 0.016	0.192 ± 0.021	0.178 ± 0.0076	0.137 ± 0.0051	0.295 ± 0.066	0.498 ± 0.028	0.202 ± 0.0047	0.255 ± 0.059	0.419 ± 0.0087	0.317 ± 0.026
O=P1(N(CCCl)CCCl)NCCCO1 (stereo unspecified) [Cyclophosphamide]	0.2382 ± 0.0022	0.271 ± 0.011	0.276 ± 0.0047	0.18 ± 0.021	0.204 ± 0.022	0.137 ± 0.0039	0.341 ± 0.066	0.446 ± 0.014	0.205 ± 0.019	0.216 ± 0.029	0.4139 ± 0.003	0.314 ± 0.012
COc1ccc2c(c1)[C@]13CCCC[C@@H]1[C@H](C2)N(C)CC3 [Dextromethorphan hydrobromide monohydrate]	0.1976 ± 0.0013	0.25 ± 0.005	0.255 ± 0.0068	0.2 ± 0.027	0.154 ± 0.0044	0.142 ± 0.002	0.168 ± 0.015	0.29 ± 0.045	0.17 ± 0.015	0.232 ± 0.031	0.42 ± 0.006	0.355 ± 0.015
